Measurements taken from PubChem BioAssay (EPA / NIEHS).
Inconclusive results are not listed. Calls of active or inactive are those of the source. How the source made its calls: active means hit-call score of the fitted dose curve at least 0.9, where 1 is the maximum; inconclusive means response in the unintended direction; inactive means score below 0.9.

Key:
[1] = VALA_TUBHUV_Antagonist_CellCount: Viability Assessment in the VALA Sciences human Umbilical Vein Endothelial Tubule Formation (TUBHUV) Antagonism Assay (AID 2284310)
Summary of the method: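 Read-out is imaged cell count after nuclear and CD31 staining, fitted against 0.1% DMSO vehicle. Compounds were added for 3 days, in 10 ng/ml VEGF assay medium, to HUVEC–HDF co-cultures pre-grown 3 days.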

[2] = VALA_MIGHUV2_CellCount: Viability Assessment in the VALA Sciences human Umbilical Vein Endothelial Cell Migration (MIGHUV) Assay, Area of Scratch Wound after Recovery (AID 2284314)
Procedure: VALA_MIGHUV2_BCatenin is a cell-based, multiplexed assay that uses umbilical vein-derived endothelial cells (HUVEC). Measurements were taken 24 hours after chemical dosing in a 96-well plate.VALA_MIGHUV2_CellCount is the one of two assay components measured from the VALA_MIGHUV2 assay. It is designed to make measurements of viability, a form of viability reporter, as detected with fluorescence intensity signals by HCS Fluorescent Imaging technology. Data from the assay component VALA_MIGHUV2_CellCount was analyzed at the endpoint, VALA_MIGHUV2_CellCount, in the positive analysis fitting direction relative to DMSO as the negative control and baseline of activity. Using a type of viability reporter, loss-of-signal activity can be used to understand viability. To generalize the intended target to other relatable targets, this assay endpoint is annotated to the cell cycle intended target family, where the subfamily is cell count.
Cells were seeded on 384-well microplates (day-0) at a density of 9000 cells per well for detection of wound area recovery or 4000 cells per well for detection of beta-catenin (CTNB) immunoreactivity and incubated in Endothelial Cell Growth Medium (CAI, San Diego; catalog 211-500). After 24 hours of culture, the HUVEC plates were scratched using a custom scratch head with the Bravo liquid handling system. This created a 'wound' area without cells in each well. […]

[3] = VALA_TUBIPS_Antagonist_TubuleLength: VALA Sciences human iPS-derived Endothelial Tubule Formation (TUBIPS) Antagonist Assay (AID 2284313)
Summary of the method: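 Tubule length was quantified by high-content imaging of CD31- and nuclear-stained cells, with 0.1% DMSO as neutral and 100 uM suramin as inhibition control. Compounds were applied for 3 days, in 10 ng/ml VEGF, to cultures pre-grown 3 days.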

[4] = VALA_MIGHUV2_Bcatenin: VALA Sciences human Umbilical Vein Endothelial Cell Migration (MIGHUV) Assay, Nuclear Translocation of beta-Catenin after Recovery (AID 2284315)
Summary of the method: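 Nuclear beta-catenin imaged by immunofluorescence with Hoechst counterstain in fixed HUVEC, 24 h after scratch wounding and chemical addition. Six-point concentration-response in triplicate; activity scored as signal increase over 0.1% DMSO vehicle.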

O=[N+]([O-])c1cc(C(F)(F)F)c(Cl)c([N+](=O)[O-])c1Nc1ncc(C(F)(F)F)cc1Cl
outcome [1]: inactive
outcome [2]: inactive

CC1=NNC(=O)N(/N=C/c2cccnc2)C1
outcome [3]: inactive

S=C1NCCN1
outcome [3]: inactive
outcome [4]: inactive
